Source: PubChem (several laboratories)
Autofluor counter = flagged as autofluorescent in microsphere protease counterscreen; compound autofluorescence counterscreen, microsphere flow cytometry; hits give high values; fluorescence intensity (concentration not given with the values); actives 3.1% (n = 360,000); AID 624483; in the data active means fluorescence intensity above about 16000; inconclusive means no clear call, values can overlap the other calls
BoNT-F LC inh = BoNT/F light chain protease inhibitors, primary screen, biochemical, flow cytometry, MLPCN library; inhibition, % at 10 µM; Multiplex microsphere protease cleavage assay; AID 588497, 2011; Botulinum neurotoxin type F light chain protease (Clostridium botulinum); actives 0.22% (n = 360,000); in the data active means inhibition above about 35%, passing the limit was not always enough; inconclusive means no clear call, values can overlap the other calls; further: plate controls were buffer without enzyme for full effect and enzyme alone for no effect
BoNT A protease = BoNT/A light chain protease inhibitors, primary screen, biochemical, flow cytometry, MLPCN library; Botulinum neurotoxin type A light chain protease (Clostridium botulinum A str. ATCC 3502); multiplex microsphere protease substrate cleavage; inhibition, % at 10 µM; actives 0.17% (n = 360,000); AID 588499, 2011; in the data active means inhibition above about 30%; inconclusive means no clear call, values can overlap the other calls; further: plate controls were buffer without enzyme for full effect and enzyme alone for no effect
3CLpro inhibitor = SARS-CoV 3CLpro protease inhibitors, primary screen, biochemical, quenched FRET; Replicase polyprotein 1ab (Severe acute respiratory syndrome coronavirus), P0C6X7; recombinant SARS-CoV 3CLpro, quenched FRET peptide cleavage; inhibition, % at 6 µM; actives 0.14% (n = 290,000); in the data active means inhibition above about 12%
Anthrax LF inh2 = Bacillus anthracis LF protease inhibitors, primary screen, biochemical, multiplex microsphere, MLPCN library; multiplex microsphere protease cleavage assay; Lethal factor (Bacillus anthracis), P15917; actives 0.12% (n = 360,000); inhibition, % at 10 µM; in the data active means inhibition above about 30%; inconclusive means no clear call, values can overlap the other calls; further: plate controls were buffer without enzyme for full effect and enzyme alone for no effect
Target sequence (P15917 whole entry, looked up): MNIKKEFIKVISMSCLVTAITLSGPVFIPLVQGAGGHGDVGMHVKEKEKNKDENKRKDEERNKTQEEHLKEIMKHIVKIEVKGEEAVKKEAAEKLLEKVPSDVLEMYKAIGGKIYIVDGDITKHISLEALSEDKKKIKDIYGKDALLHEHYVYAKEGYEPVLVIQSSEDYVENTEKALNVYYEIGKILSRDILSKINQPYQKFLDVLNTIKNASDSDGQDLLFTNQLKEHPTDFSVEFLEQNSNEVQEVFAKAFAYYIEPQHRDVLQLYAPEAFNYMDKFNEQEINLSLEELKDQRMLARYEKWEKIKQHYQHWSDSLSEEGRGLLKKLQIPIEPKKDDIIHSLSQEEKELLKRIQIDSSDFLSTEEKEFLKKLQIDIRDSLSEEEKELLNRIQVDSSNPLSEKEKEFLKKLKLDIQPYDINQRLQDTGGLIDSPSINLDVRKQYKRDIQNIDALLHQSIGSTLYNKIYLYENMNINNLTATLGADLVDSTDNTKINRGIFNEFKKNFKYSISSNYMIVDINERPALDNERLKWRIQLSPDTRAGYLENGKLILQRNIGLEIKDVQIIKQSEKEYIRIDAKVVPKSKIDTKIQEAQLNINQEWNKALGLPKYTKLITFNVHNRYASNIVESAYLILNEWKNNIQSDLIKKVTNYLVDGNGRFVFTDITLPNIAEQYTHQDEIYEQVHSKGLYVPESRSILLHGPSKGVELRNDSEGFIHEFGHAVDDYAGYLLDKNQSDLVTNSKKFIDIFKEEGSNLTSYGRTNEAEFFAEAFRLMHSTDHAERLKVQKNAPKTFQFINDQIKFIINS
CCHF vOTU inh-1 = CCHFV vOTU protease inhibitors, primary screen, biochemical, Pep-AMC substrate, fluorescence. inhibition, % at 11.5 µM. actives 0.55% (n = 370,000). AID 651958, 2012; further: 0% = vehicle wells with enzyme and 100% = no enzyme wells
CCHF vOTU inh-2 = CCHFV vOTU protease inhibitors, confirmation, biochemical, Pep-AMC substrate, fluorescence; shares compounds with CCHF vOTU inh-1; Recombinant CCHFV vOTU; actives 17% (n = 1,900); inhibition, % at 11.5 µM; AID 686976, 2013
* marks the source's active call; other numbers are inactive results; ? = inconclusive; / = not tested or not shown; ! = not active in a repeat. This is a sample that favours compounds with a hit; in the whole collection about 3.9% have one here. Unless noted, no stated cut-off is given here; in the data, active means inhibition above about 30%; inactive means the rest.

SMILES | Autofluor counter | BoNT-F LC inh | BoNT A protease | 3CLpro inhibitor | Anthrax LF inh2 | CCHF vOTU inh-1 | CCHF vOTU inh-2
COC(=O)[C@]12C[C@H](CC(=O)N3CCSCC3)C(=O)N(Cc3cccc4ccccc34)C1=C[C@H](C(C)(C)C)O[C@@H]2C | / | / | / | / | / | 14 | /
CCCCN(CCCC)S(=O)(=O)c1ccc(NC(=O)c2ccc([N+](=O)[O-])cc2Cl)cc1 | 2126 | -1 | 0 | 2 | -2 | 30* | -8
COC(=O)Nc1ccc(S(=O)(=O)N2CCC(C(=O)N(C)C3CCCCC3)CC2)cc1 | 4890 | 0 | 0 | -5 | -3 | 31* | -19
Cc1cc(Cl)c(C)c(S(=O)(=O)Oc2ccccc2NC(=O)CCC(=O)O)c1Cl | 2993 | -1 | 0 | / | -8 | 33* | -6
CC(=O)Nc1ccccc1OC(=O)N(C)C | 15505 | 4 | 2 | 0 | 1 | 5 | /
O=S1(=O)c2ccc(N3CCCC3)cc2Oc2ccccc2CN1Cc1cn(Cc2cccc(C(F)(F)F)c2)nn1 | / | / | / | / | / | 23 | /
CC1CCC/C(=N\NC(=O)Nc2ccccc2)C1 (centres undefined) | 2580 | -6 | -1 | 4 | -4 | 34* | -20
O=C(c1cscn1)N1CCC(Oc2cccnc2)CC1 | / | / | / | / | / | -4 | /
CCCc1nc2c(=O)n(C)c(=O)nc-2n(C)n1 | 2991 | -4 | 1 | -2 | -2 | 113* | 94*
CC[C@@H]1C=C(C(=O)O)[C@H](c2ccc(Cl)cc2)N1S(=O)(=O)c1ccc(C)cc1 | 3723 | 3 | 0 | / | -4 | 32* | -15
CCOc1ccc(N2C(=O)Cc3ccccc3C2=O)cc1 | 4047 | 6 | 2 | 3 | 1 | 15 | /
Cc1ccc(S(=O)(=O)Nc2ccc(C(=O)N3CCCC3)cc2)cc1 | 5137 | 12 | 2 | 0 | 6 | 1 | /
Cc1cc(=O)n(C2CCS(=O)(=O)C2)[nH]1 (centres undefined) | 4620 | -5 | -1 | -2 | -7 | 57* | -18
Cc1cccc(NC(=O)c2sc3nc4c(c(-c5cccs5)c3c2N)CN(C)CC4)c1 | 1751 | -96 | 4 | -14 | -13 | 30* | 48*
Cc1cc(C(=O)O)ccc1-n1c(C)cc(/C=C(/C#N)C(=O)Nc2ccccc2)c1C | 4699 | -3 | 0 | 1 | -6 | 33* | -7
COc1ccc(N2CCN(CCCNC(=O)CCOC(C)(C)C)CC2)cc1 | / | / | / | / | / | -6 | /
O=C(NCC1CCN(C(=O)C(=O)c2cc3ccccc3o2)CC1)c1cc(C(F)(F)F)cc(C(F)(F)F)c1 | / | / | / | / | / | 37* | -11
COc1ccc(/C=C/S(=O)(=O)NCCc2ccccc2)c(CNC(=O)OC(C)(C)C)c1 | / | / | / | / | / | 11 | /
CSc1ccc(/C=N\Nc2nncn2N)cc1 | 3739 | 16 | -1 | 0 | 12 | 101* | -7
CC(=O)[C@@H]1[C@@H]2C(=O)N(c3ccc(F)c(Cl)c3)C(=O)[C@@H]2C2c3ccccc3C=CN21 (some centres undefined) | / | / | / | 1 | / | 95* | 75*
CCCCCCCCCCOC(=O)Cn1c(COc2ccc(Cl)cc2)[n+](C)c2ccccc21 | 4183 | ? | 1 | 5 | -23 | 46* | 56*
Cc1ccccc1CS(=O)(=O)Cc1ccc(C(=O)Nc2c(C)cccc2C)o1 | / | / | / | / | / | -5 | /
O=C(O)c1[nH]c2ccccc2c1C(c1cc(Cl)cc([N+](=O)[O-])c1O)c1c(C(=O)O)[nH]c2ccccc12 | 3841 | ? | -1 | 12 | -2 | 46* | 26
Cn1cc(/C=C2\SC(=S)N(NC(=O)c3ccccc3Cl)C2=O)c2ccccc21 | 3678 | 9 | 26 | 2 | 23 | 31* | 27
CCCCCCc1nc2ccccc2c(=O)n1NC(=O)c1c(O)c2c(n(CC(C)C)c1=O)CCCC2 | 4770 | -29 | 0 | 0 | -4 | 2 | /
SMILES | Autofluor counter | BoNT-F LC inh | BoNT A protease | 3CLpro inhibitor | Anthrax LF inh2 | CCHF vOTU inh-1 | CCHF vOTU inh-2
C=CC[C@@H](Cc1ccc(F)cc1)C(=O)OC[C@H]1CCCN1C(=O)[C@@H](CC=C)CC(=O)N(CCO)Cc1ccccc1 | 3567 | 0 | 0 | / | -4 | 31* | 5
O=c1[nH]nc(CNc2ccc(O)cc2)c2ccccc12 | 4446 | 2 | -1 | 2 | 1 | 53* | -16
O=c1cc(-c2ccc(O)cc2)oc2c(-c3c(O)cc(O)c4c(=O)cc(-c5ccc(O)cc5)oc34)c(O)cc(O)c12 | 5691 | -13 | -1 | / | -6 | 20 | /
CC1(C)CC(=O)C(C=Nc2ccc(N)cc2)=C(O)C1 | 3950 | -6 | 0 | 4 | -6 | 63* | -8
S=C(SCc1c(Cl)cccc1Cl)N1CCSCC1 | / | / | / | / | / | 11 | /
Cc1cccc(Cn2c(C(=O)OC(C)C)cc3c2ccn3C)c1 | 3041 | -6 | 2 | 3 | -3 | 35* | 18
CC(=O)N1CCOc2ccc(S(=O)(=O)Nc3cccc(C)c3)cc21 | 5718 | 1 | 0 | -4 | -5 | 31* | 7
O=C(Cc1cc(=O)[nH][nH]1)N/N=C/c1ccccc1C(F)(F)F | / | / | / | / | / | 1 | /
CCCCCCCCN1C(=O)N2Cc3cc(F)ccc3C2CS1(=O)=O (centres undefined) | / | / | / | / | / | 2 | /
O=C(NNC(=O)c1cc(OCC(F)(F)F)ccc1OCC(F)(F)F)c1cccc(C(F)(F)F)c1 | 2889 | -2 | 0 | 4 | -2 | 18 | /
O=C(C1CCN(c2ncnc3c2sc2cccc(F)c23)CC1)N1CCN(C(=O)C2CCCO2)CC1 (centres undefined) | / | / | / | / | / | -8 | /
NC(=O)c1ccc(NC(=O)COC(=O)c2ccccc2SCC(=O)N2CCCC2)cc1 | 2846 | 10 | 0 | / | 0 | 33* | -6
CC1(C(=O)NS(=O)(=O)c2cccc(F)c2)CCN1C(=O)C1CCCCC1 (centres undefined) | 3377 | -4 | 0 | / | -3 | 34* | -17
CC(=O)[C@H]1[C@@H]2C(=O)N(c3cccc(Cl)c3)C(=O)[C@@H]2[C@H]2c3ccccc3C=CN21 | 2213 | -10 | 0 | -12 | 0 | 94* | 82*
CC(C)Oc1ccc(NC(N)=O)cc1 | 8881 | -2 | 0 | 3 | 8 | -14 | /
O=C(CCc1ccc(S(=O)(=O)N2CCOCC2)cc1)Nc1c(F)cccc1F | 4735 | 2 | 0 | / | 4 | 5 | /
Oc1ccc2ccccc2c1C=NC12CN3CCN(CN(C3)C1)C2 | 2414 | -18 | 2 | 1 | 2 | 72* | 73*
